Bioassay records from PubChem BioAssay.
KDM5B inh – KDM5B demethylase inhibition. AID 1347165. Q9UGL1. 2.6% of 220,000 active. KDM5B demethylase, FDH-coupled NADH fluorescence (FDH is formaldehyde dehydrogenase). Potency, µM (top dose mostly 57.7 µM), usual class: inhibitors; active = well fitted inhibition curve with a large enough effect; also: 0% is about no effect; nearly all actives have a fitted effect of over 70% in size
Target sequence (Q9UGL1 whole entry, looked up): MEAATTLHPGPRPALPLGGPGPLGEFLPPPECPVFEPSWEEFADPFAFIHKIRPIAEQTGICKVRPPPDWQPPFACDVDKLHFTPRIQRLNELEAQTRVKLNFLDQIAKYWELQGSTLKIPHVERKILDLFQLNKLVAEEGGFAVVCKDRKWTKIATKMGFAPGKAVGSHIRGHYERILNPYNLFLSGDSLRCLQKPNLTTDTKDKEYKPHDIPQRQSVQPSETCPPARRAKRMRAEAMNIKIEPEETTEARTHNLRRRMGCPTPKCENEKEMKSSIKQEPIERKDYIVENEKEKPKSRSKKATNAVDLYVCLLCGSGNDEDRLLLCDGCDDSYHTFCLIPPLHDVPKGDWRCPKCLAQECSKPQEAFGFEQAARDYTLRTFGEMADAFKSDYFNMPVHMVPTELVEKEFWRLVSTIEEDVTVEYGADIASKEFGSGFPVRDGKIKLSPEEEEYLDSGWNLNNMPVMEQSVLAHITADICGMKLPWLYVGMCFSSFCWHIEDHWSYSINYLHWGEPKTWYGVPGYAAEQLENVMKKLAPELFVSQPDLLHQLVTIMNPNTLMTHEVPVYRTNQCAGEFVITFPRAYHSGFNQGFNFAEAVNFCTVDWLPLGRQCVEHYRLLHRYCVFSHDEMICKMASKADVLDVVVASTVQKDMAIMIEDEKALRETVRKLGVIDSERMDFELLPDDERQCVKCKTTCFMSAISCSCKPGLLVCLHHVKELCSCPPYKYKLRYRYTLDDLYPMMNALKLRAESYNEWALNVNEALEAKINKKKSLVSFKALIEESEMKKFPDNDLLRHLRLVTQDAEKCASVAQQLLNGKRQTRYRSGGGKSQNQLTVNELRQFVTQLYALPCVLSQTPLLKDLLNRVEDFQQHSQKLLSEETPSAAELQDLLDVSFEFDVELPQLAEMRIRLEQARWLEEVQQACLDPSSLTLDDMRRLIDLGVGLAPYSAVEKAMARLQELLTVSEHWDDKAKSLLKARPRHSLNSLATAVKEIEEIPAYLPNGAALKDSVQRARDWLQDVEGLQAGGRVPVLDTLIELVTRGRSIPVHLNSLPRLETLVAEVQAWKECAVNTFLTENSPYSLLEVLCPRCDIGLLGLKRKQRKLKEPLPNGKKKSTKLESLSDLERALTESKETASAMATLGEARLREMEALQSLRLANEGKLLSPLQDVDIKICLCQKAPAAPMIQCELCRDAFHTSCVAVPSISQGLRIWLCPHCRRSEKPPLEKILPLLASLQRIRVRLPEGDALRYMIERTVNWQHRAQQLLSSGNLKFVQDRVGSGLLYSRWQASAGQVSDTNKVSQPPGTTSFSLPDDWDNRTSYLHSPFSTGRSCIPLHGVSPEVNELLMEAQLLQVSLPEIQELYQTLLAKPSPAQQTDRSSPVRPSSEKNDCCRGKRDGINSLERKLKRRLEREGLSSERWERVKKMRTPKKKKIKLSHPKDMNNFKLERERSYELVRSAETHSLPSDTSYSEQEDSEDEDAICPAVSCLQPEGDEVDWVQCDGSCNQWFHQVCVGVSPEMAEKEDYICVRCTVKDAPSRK
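qHTS format, multiple compound concentrations. Buffer 50 mM HEPES pH 7.5/0.01% Tween-20; 200 nM KDM5BΔAP final; 10 min compound preincubation; substrate-mix levels 12.5 µM peptide, 25 µM α-KG, 0.25 mM NAD⁺; 30 min RT; ΔRFU.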
Numbers without * were called inactive; i = inactive. Many of the other results were omitted from the sample, so hits are more common in it than they were. Potency is read from the fitted curve at half-maximal effect.

SMILES	KDM5B inh
OCc1nc2ccccc2s1	i
O=C(CSc1nc2ncccc2[nH]1)NC1CCCCC1	i
CC(C)c1nc2nccc(-c3ccc(F)cc3)n2n1	28µM*
CNC(=O)c1ccc2c(c1)OCCN(c1ccccc1)C2	i
Cc1noc2ncc(C(=O)Oc3ccc4cc(Br)ccc4c3)cc12	i
O=C(CS(=O)(=O)c1ccccc1)N1CCCCC1	i
Cc1ccccc1-c1nccc2c(=O)cc(N3CCOCC3)oc12	35µM*
C[N+]1(CC#Cc2ccc(C#CC[N+]3(C)CCOCC3)cc2)CCOCC1	i
CCC(=O)N1CCCCC1c1nc(-c2ccncc2)n[nH]1 (stereo not given)	i
CCn1ccc(C(=O)NCc2cccnc2N(C)CCc2ccccn2)n1	28µM*
Cc1cccc(CNC(=O)C2CCCN(S(=O)(=O)c3cn(C)cn3)C2)c1 (stereo not given)	i
O=C(c1cccc2[nH]ccc12)N1CCC(n2cc(-c3nc(-c4ccccc4)no3)nn2)CC1	28µM*
Cc1ccc(CNC(=O)COc2ccc3c(C)cc(=O)oc3c2)cc1	i
c1cn(-c2ccc3ncsc3c2)c(-c2cc3n(n2)CCCNC3)n1	3.5µM*
Cc1ccccc1Oc1c(CCC(=O)NCC2CCCO2)c(C)nn1-c1ccc(F)cc1 (stereo not given)	i
CCC(CC)C(=O)Nc1ccc(-c2cn3cccnc3n2)cc1	i
COc1cccc(CN2Cc3nc(Oc4ccccc4)ccc3OCC2=O)c1	i
CCCC(=O)Nc1cnc(-c2ccc(C)cc2)nc1	i
COc1ccccc1-c1nc(C(=O)N(C)C)n2ccncc12	100µM*
CCCn1c(SCCCn2c(=O)c3c(ncn3C)n(C)c2=O)nc2ccccc2c1=O	i
Cc1ccc(C)c(S(=O)(=O)c2nnn3c2nc(Nc2ccc(C)c(C)c2)c2ccccc23)c1	i
COc1cc2c(cc1CNC(=O)[C@H]1CCC[C@@H](O)C1)OCCO2	i
Cc1nn(C)c(C)c1C(=O)NCCn1c(C)cnc1C1CCC1	i
CSCC(=O)N[C@H]1CCN2C(=O)c3ccccc3NC(=O)[C@H]12	i
C=CCn1c(SCC(=O)Nc2ccc(C(=O)O)cc2)nc2sc(C)c(C)c2c1=O	i
SMILES	KDM5B inh
Cn1nccc1C(=O)N1CCC2(CC1)CC(N(Cc1ccccc1)C1CC1)CCO2 (stereo not given)	i
COc1cc(NC(=O)c2ccc3ccccc3n2)cc(OC)c1OC	i
Cn1cccc1C(=O)N1CC(Oc2ccc(-c3nc(-c4ccccc4)no3)cc2)C1	28µM*
COc1ccc(-c2noc(CC3CCN(C(=O)c4ccc5c(c4)OCO5)CC3)n2)cc1	i
Cc1ccccc1-n1nc(-c2c(C)nc3scc(CC(=O)NCC(C)C)n3c2=O)cc1C	28µM*
COc1ccc(NC(=O)C2CCN(c3cnn(C)c(=O)c3)C2)cc1F (stereo not given)	i
CNC(=O)c1cc[nH]c1C1CCCN(Cc2ccc3c(c2)CCO3)C1 (stereo not given)	i
COCC(=O)N[C@H]1C[C@@H](CO)N(Cc2cccc(F)c2F)C1	i
Cc1ccc(C(CC(=O)N2CCCCC2)c2ccccc2)c(O)c1C (stereo not given)	i
Cc1ccc(N2CC(c3nc4ccccc4n3C)CC2=O)cc1 (stereo not given)	i
O=C(CSc1nnc(-c2ccncc2)n1Cc1ccccc1)Nc1ccccc1C(=O)NC1CC1	i
COC[C@@H]1[C@H](NC(=O)c2csc(C)c2-c2ccccc2)[C@@H]2CCO[C@H]12	i
COc1ccccc1NC(=O)c1cc(-c2cccnc2)nc2ccccc12	i
Cn1nc(C(=O)N2CCCc3ccc(F)cc32)c2ccccc2c1=O	i
COc1ccc2nc3sc(C(=O)NCCc4ccc(Cl)cc4)cc3cc2c1	i
O=C(N[C@H](C1CCNCC1)C1CC(O)C1)c1ccccc1C(F)(F)F (stereo not given in full)	i
Cc1ccc(-c2ccc3nnc(CNC(=O)CNC(=O)c4ccccc4)n3n2)cc1	32µM*
COCCn1c(=O)c2c(nc(-n3nc(C)c(C)c3C)n2CCOC)n(C)c1=O	i
Cc1ccc(-c2cc(C(=O)Nc3ccccc3F)no2)cc1C	i
CCOc1cccc(CN2CCC([C@@H]3CNC[C@H]3CO)CC2)c1	i
O=C(Nc1ccc2c(c1)CCC2)c1ccc(Cl)cc1N1CCCC1=O	i
N#CC1=C(SCC(=O)Nc2ccccc2)NC(=O)C(C#N)C12CCCC2 (stereo not given)	i
CC(CNC(=O)Cn1ncc2ccccc2c1=O)c1ccccc1 (stereo not given)	i
O=C(CCC1CCCC1)N1CCC2(CC1)CC(N1CCOCC1)CCO2 (stereo not given)	i
Cc1nnc(NC(=O)c2csc(NCCC(C)C)n2)s1	i
